RECQ1 inh-1: inhibitors of human RECQ1 DNA helicase | Potency, µM (top dose mostly 57.3 µM), usual class: inhibitors | 240,000 compounds, 0.54% hits | RECQ1 DNA unwinding, red fluorescence kinetic read; note: nearly all actives have a fitted effect of over 30% in size
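50 nM RECQ1T1 preincubated 15 min with compound in Tris pH 8.0 buffer with MgCl2, DTT, Tween-20 and 2.5 ug/ml poly(dI-dC); started with 200 nM TAMRA/BHQ-2 forked duplex and 2 mM ATP. Unwinding read as fluorescence (525/598 nm), two reads 2 h apart.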
APEX1 inh: inhibitors of human APE1 endonuclease | Potency, µM (top dose mostly 65.8 µM), usual class: inhibitors | AID 2517 | recombinant APE1, TAMRA/BHQ-2 abasic DNA cleavage fluorescence | P27695 | 350,000 compounds, 0.35% hits; note: nearly all actives have a fitted effect of over 55% in size
Target sequence (P27695 whole entry, looked up): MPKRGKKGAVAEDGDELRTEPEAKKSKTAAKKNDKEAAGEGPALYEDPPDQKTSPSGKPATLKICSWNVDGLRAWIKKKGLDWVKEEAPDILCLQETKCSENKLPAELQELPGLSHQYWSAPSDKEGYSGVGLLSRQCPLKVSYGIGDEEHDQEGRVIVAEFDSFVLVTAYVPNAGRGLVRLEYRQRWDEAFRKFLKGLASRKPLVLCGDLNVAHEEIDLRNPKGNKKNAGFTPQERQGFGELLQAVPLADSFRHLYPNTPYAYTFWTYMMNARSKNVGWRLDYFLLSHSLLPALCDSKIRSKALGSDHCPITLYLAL
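0.75 nM APE1 + cpd, 15 min RT; start w/ 50 nM TAMRA/BHQ-2 THF-abasic dsDNA; kinetic fluor 525/598 nm ×3 reads @60 s; Δ(read3−read1); normalized to DMSO and NSC13755 control wells.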
JMJD2E inh: blocks human JMJD2E demethylase activity. B2RXH2. JMJD2E catalytic domain, FDH-coupled NADH fluorescence (FDH is formaldehyde dehydrogenase). Potency, µM (doses to about 57.1 µM), actives largely listed as inhibitors. 230,000 compounds, 1.6% hits. AID 2147; active = well fitted inhibition curve with a large enough effect, not every such curve was filed as active; inconclusive = small, poorly fitted or top-dose-only effect, or another doubt; inactive = no such curve, though single readings can be large or run the other way; note: nearly all actives have a fitted effect of over 50% in size
Target sequence (B2RXH2 1-337 limits assumed): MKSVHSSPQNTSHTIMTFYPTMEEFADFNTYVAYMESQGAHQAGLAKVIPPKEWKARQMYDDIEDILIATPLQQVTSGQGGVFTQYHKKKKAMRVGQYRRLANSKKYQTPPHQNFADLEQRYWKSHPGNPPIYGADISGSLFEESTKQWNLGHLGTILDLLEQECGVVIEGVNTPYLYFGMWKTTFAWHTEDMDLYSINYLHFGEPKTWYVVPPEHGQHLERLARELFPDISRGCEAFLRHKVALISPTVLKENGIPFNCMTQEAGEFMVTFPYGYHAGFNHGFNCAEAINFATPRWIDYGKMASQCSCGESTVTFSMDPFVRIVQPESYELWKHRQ
PKM2 act: PKM2 (human) enzyme activation; P14618; purified PKM2, Kinase-Glo ATP luminescence, activation; response scale: 0% is enzyme alone, no compound; Potency, µM (titrated, usually from 57.5 µM), usual class: activators; 260,000 compounds, 0.34% hits; AID 1631; note: nearly all actives have a fitted effect of over 55% in size
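Kinase-Glo luminescence reports ATP generated from ADP (0.1 mM) and PEP (0.5 mM) by purified hPK-M2 after 1 h at room temperature, pH 7.2 imidazole buffer; intermediate enzyme activity allows detecting inhibitors and activators.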
BLM inh: inhibitors of human Bloom syndrome helicase BLM | Potency, µM (top dose mostly 56.1 µM), most hits filed as inhibitors | 350,000 compounds, 0.2% hits | recombinant BLM DNA unwinding, fluorescence dequenching | AID 2528; note: nearly all actives have a fitted effect of over 35% in size
RECQ1 conf: confirmation of human RECQ1 helicase inhibitors; AID 2708; 610 compounds, 28% hits; RECQ1 helicase DNA unwinding, fluorescence; Potency, µM (top dose mostly 229 µM), usual class: inhibitors; shares compounds with RECQ1 inh-1; note: nearly all actives have a fitted effect of over 45% in size
RECQ1 ADP FP: counter-screen for RECQ1 inhibitors: ADP displacement; ADP fluorescence polarization displacement counterscreen; shares compounds with RECQ1 inh-1; Potency, µM (doses to about 228 µM), most hits filed as inhibitors; 530 compounds, 27% hits; note: nearly all actives have a fitted effect of over 45% in size
RECQ1 inh-2: RECQ1 helicase inhibition confirmed, round 2; Potency, µM (doses to about 119 µM), actives largely listed as inhibitors; AID 504841; recombinant RECQ1 DNA unwinding, red fluorescence; 1,100 compounds, 15% hits; shares compounds with RECQ1 inh-1; note: nearly all actives have a fitted effect of over 50% in size
Large screens that a line does not name were inactive (follow-up assays come after a bar, where shown). This is one part of a sample in which hits are shown more often than they occur. Unless noted, calls come from the whole dose curve; as a rule, active = well fitted curve in the direction sought with a large enough effect; inconclusive = small, poorly fitted or top-dose-only effect, or another doubt; inactive = no such curve, though single readings can be large; an effect the other way counts as inactive or inconclusive.

O=C(CSc1ccc(Cl)cc1)Nc1ccc(-c2nc3ccccc3[nH]2)cc1	RECQ1 inh-1 28µM, JMJD2E inh inconclusive | RECQ1 inh-2 inactive
CCCC[C@]12Cc3ccccc3C(O1)c1c(cc(-c3ccccc3)oc1=O)O2	none (no result: RECQ1 inh-1, JMJD2E inh)
Cc1cccc(NC(=O)c2ccc3ccccc3n2)c1C	RECQ1 inh-1 inconclusive | RECQ1 inh-2 inactive
COC(=O)c1cc2c(-c3ccccc3)cc3ccccn3c-2c1C(=O)OC	RECQ1 inh-1 inconclusive | RECQ1 inh-2 79µM
COC(=O)c1c(C)c2c(C)cc3ccccn3c-2c1C(=O)OC	none
Cc1cc(C(=O)CSc2nc3ccccc3c(=O)n2C)c(C)n1CC1CCCO1 (stereo not drawn)	none
CCCCCCCCCCCCC1CO1 (stereo not drawn)	none (no result: JMJD2E inh, PKM2 act, BLM inh)
O=C1CCCC2=C1C(c1ccc(O)c(O)c1)c1c(ccc3ncccc13)N2 (stereo not drawn)	RECQ1 inh-1 11µM, APEX1 inh 10µM, JMJD2E inh 25µM | RECQ1 conf inconclusive | RECQ1 ADP FP inconclusive | RECQ1 inh-2 inconclusive
Cc1c(Cl)cnc(NC(=O)COC(=O)c2ccc([N+](=O)[O-])s2)c1Cl	RECQ1 inh-1 28µM, APEX1 inh inconclusive | RECQ1 inh-2 10µM
CC(O)c1cccc2cc(C(O)CNC(C)(C)C)oc12 (stereo not drawn)	none (no result: JMJD2E inh, PKM2 act)
COc1cccc(S(=O)(=O)NCc2ccc(C(=O)Nc3ccc(C)cc3)cc2)c1	none
Cc1ccccc1NC(=O)CN1C(=O)S/C(=C\c2ccc(-c3cc(C(=O)O)ccc3C)o2)C1=O	APEX1 inh inconclusive, PKM2 act inconclusive
O=C(O)c1ccc(CSc2nnc(-c3ccc([S+](=O)([O-])N4CCCC4)cc3)n2-c2ccccc2)cc1	none (no result: RECQ1 inh-1, JMJD2E inh, PKM2 act, BLM inh)
N#CC1=C(SCC(=O)c2cc3ccccc3oc2=O)NC(=O)C(C#N)C12CCCC2 (stereo not drawn)	RECQ1 inh-1 inconclusive, APEX1 inh inconclusive, JMJD2E inh inconclusive | RECQ1 inh-2 inactive
COc1ccccc1CNc1ccc(-c2nc(C)no2)cc1[N+](=O)[O-]	none (no result: RECQ1 inh-1, APEX1 inh, JMJD2E inh, PKM2 act)
Cc1cccc(NC(=S)N/N=C/c2cccc(O)c2)c1C	none
CC(Nc1oc(-c2ccc(COc3ccccc3)o2)nc1C#N)c1ccccc1 (stereo not drawn)	none (no result: RECQ1 inh-1, APEX1 inh, JMJD2E inh, PKM2 act)
C=CCn1c(SCC(=O)O)nnc1-c1cccs1	JMJD2E inh inconclusive | RECQ1 conf inactive | RECQ1 ADP FP inactive
O=S(=O)(NCc1ccccc1)c1ccc(Cl)cc1	none
CCN1/C(=C/c2cc[n+](CCCS(=O)(=O)[O-])c3ccccc23)Sc2ccccc21	RECQ1 inh-1 inconclusive, APEX1 inh inconclusive | RECQ1 inh-2 56µM
NC(C(=O)O)c1ccc(O)cc1 (stereo not drawn)	none (no result: RECQ1 inh-1, APEX1 inh, JMJD2E inh, PKM2 act)
COCCN(CC(=O)NC1CCCCC1)C(=O)/C=C/C(=O)c1ccc(OC)cc1O	none
CCC(C)CCCCC(=O)NC(CCN)C(=O)NC(C(=O)NC(CCN)C(=O)NC1CCNC(=O)C(C(C)O)NC(=O)C(CCN)NC(=O)C(CCN)NC(=O)C(CC(C)C)NC(=O)C(Cc2ccccc2)NC(=O)C(CCN)NC1=O)C(C)O (stereo not drawn)	RECQ1 inh-1 5µM, BLM inh 7.9µM (no result: APEX1 inh, PKM2 act) | RECQ1 conf 2.8µM | RECQ1 ADP FP inconclusive
CCN(CC)c1ccc(/C=N/OCC(=O)Nc2cccc(C)c2)cc1	RECQ1 inh-1 inconclusive, JMJD2E inh inconclusive | RECQ1 inh-2 56µM
CCOC(=O)Cc1nn[nH]n1	none
CC(C)C[C@H](NC(=O)CNC(=O)[C@H](CCC(N)=O)NC(=O)[C@H](CC(C)C)NC(=O)[C@H](CC(C)C)NC(=O)[C@H](CCCNC(=N)N)NC(=O)[C@H](CCC(N)=O)NC(=O)[C@H](CC(C)C)NC(=O)[C@H](CCCNC(=N)N)NC(=O)[C@H](C)NC(=O)CNC(=O)[C@H](CCC(=O)O)NC(=O)[C@H](CCCNC(=N)N)NC(=O)[C@H](CC(C)C)NC(=O)[C@H](CCCNC(=N)N)NC(=O)[C@H](CO)NC(=O)[C@H](CC(C)C)NC(=O)[C@H](CCC(=O)O)NC(=O)[C@H](CO)NC(=O)[C@@H](NC(=O)[C@H](Cc1ccccc1)NC(=O)[C@@H](NC(=O)CNC(=O)[C@H](CC(=O)O)NC(=O)[C@H](CO)NC(=O)[C@@H](N)Cc1cnc[nH]1)[C@@H](C)O)[C@@H](C)O)C(=O)N[C@H](C(N)=O)C(C)C	none (no result: JMJD2E inh, PKM2 act)
Cc1ccc(NC(=O)C(=O)NCC(c2cccnc2)N2CCN(Cc3ccccc3)CC2)cc1F (stereo not drawn)	none (no result: RECQ1 inh-1, APEX1 inh, JMJD2E inh, PKM2 act)
N#Cc1cc(S(=O)(=O)N2CCOCC2)ccc1N1CCOCC1	none (no result: RECQ1 inh-1, JMJD2E inh)
COc1cc2c(cc1OC)CN(S(=O)(=O)c1cccs1)CC2	PKM2 act inconclusive
Cc1ccc2sc(NC(=O)c3ccc4c(c3)OCCO4)nc2c1C	none (no result: RECQ1 inh-1, APEX1 inh, JMJD2E inh, PKM2 act)
O=C(NCc1ccccc1)c1ccc2nccnc2c1	none
CCNc1ccc2c(Cl)cc(=O)oc2c1	RECQ1 inh-1 35µM, JMJD2E inh inconclusive | RECQ1 inh-2 inactive
O=C(O)Cc1c[nH]c2cccc(O)c12	RECQ1 inh-1 32µM, APEX1 inh 16µM, JMJD2E inh inconclusive | RECQ1 inh-2 inactive
COn1c(SCc2cccc(Cl)c2)nc2ccccc2c1=O	RECQ1 inh-1 7.1µM | RECQ1 conf inactive | RECQ1 ADP FP inconclusive | RECQ1 inh-2 inactive
COn1c(SCc2ccccc2)nc2ccccc2c1=O	none
O=C(Nc1ccc(Br)cc1)c1cnn2c1NC(=C1CC1)C=C2C(F)F	none (no result: RECQ1 inh-1, JMJD2E inh, PKM2 act, BLM inh)

Screening results (PubChem BioAssay)
